CD40 NFkB inh: inhibitors of CD40-induced NF-kB signaling, primary screen, BL2 cells, luciferase reporter, single point; CD40L-induced, 4 h; inhibition, % at 10 µM; 83,000 compounds, 0.94% hits; AID 1053188, 2014;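 active = mean inhibition of at least 50% with a set share of replicates also reaching that level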;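 note: 0% = neutral control wells and 100% = IKK inhibitor VII at 50 µM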
Active calls of the source: *; ! = not confirmed by another sample; [ ] = remark or other dose. This excerpt belongs to a sample that is enriched for hits.

Screening CCOC(=O)c1c(-c2ccc(C)o2)csc1NC(=O)COC(=O)c1cccs1 returned CD40 NFkB inh 80*.
Screening COCCn1c(C)cc(C(=O)COC(=O)c2ccc(-n3nc(C)cc3C)cc2)c1C returned CD40 NFkB inh 8.
Screening O=C(Nc1ccccc1)N1CC(=O)N2[C@@H](CO)[C@@H](c3ccc(C#CC4CCCCC4)cc3)[C@@H]2C1 returned CD40 NFkB inh 26[25 µM].
`N#CC1(NC(=O)Cn2ncc(Cl)c(Cl)c2=O)CCCCC1` gave CD40 NFkB inh 119*.
Screening O=C(COC(=O)CCN1C(=O)c2cccc([N+](=O)[O-])c2C1=O)NCc1ccccc1 returned CD40 NFkB inh 6.
Screening CCOC(=O)c1c(-c2ccc(C)o2)csc1N returned CD40 NFkB inh 3.
Screening CC1CC(C)C(=O)C(C(CC2CC(=O)NC(=O)C2)OC(=O)CC(=O)c2ccccc2)C1 (centres undefined) returned CD40 NFkB inh 56*.
Screening C[C@H](NC(=O)N(C)C[C@@H]1OCc2ccccc2-c2ccccc2C(=O)N([C@@H](C)CO)C[C@@H]1C)c1ccccc1 returned CD40 NFkB inh -17[25 µM].
C[C@@H]1CCCCO[C@@H](CN(C)Cc2ccc(Cl)c(Cl)c2)[C@@H](C)CN([C@H](C)CO)C(=O)c2cc(NS(=O)(=O)c3cccs3)ccc2O1 was read as CD40 NFkB inh 30[25 µM].
Screening C[C@@H]1C[C@H]2[C@@H]3C[C@H](F)C4=CC(=O)C=C[C@]4(C)[C@@]3(F)[C@@H](O)C[C@]2(C)[C@@]1(O)C(=O)COC(=O)C(C)(C)C returned CD40 NFkB inh 33.
For NC1=NN=C(c2ccc3c(c2)OCCO3)CS1 the results were CD40 NFkB inh 52*.
CC1(C)[C@H]2CC[C@]1(C)[C@@H](OC(=O)C[N+]1(C)CCOCC1)C2 was read as CD40 NFkB inh 0.
N#C[C@H]1[C@H](c2ccccc2-c2ccc(F)cc2)[C@H](CO)N1C(=O)NC1CCCCC1 was read as CD40 NFkB inh 13[25 µM].
`C[C@@H]1CN([C@@H](C)CO)C(=O)c2ccccc2-c2ccccc2CO[C@@H]1CN(C)S(=O)(=O)CC(F)(F)F` gave CD40 NFkB inh 0[25 µM].
Screening O=C1c2ccccc2-c2c1cccc2C(=O)N1CCOCC1 returned CD40 NFkB inh 11.
c1ccc(-c2nnc3n2N=C(c2ccc4c(c2)OCO4)CS3)nc1 was read as CD40 NFkB inh 6.
`C[C@H]1CN([C@@H](C)CO)C(=O)CCCn2cc(nn2)CO[C@H]1CN(C)Cc1ccc(Oc2ccccc2)cc1` gave CD40 NFkB inh 4.
`O=C1CCC(C(=O)OCC(=O)c2ccccc2)N1` (centres undefined) gave CD40 NFkB inh 11.
CC(=O)Nc1ccc(S(=O)(=O)N(CCCN2CCOCC2)Cc2cccs2)cc1 was read as CD40 NFkB inh 3.
For Cc1c(C(=O)OCCOc2ccccc2)[nH]c2c1C(=O)CCC2 the results were CD40 NFkB inh 66*.
For CN1CCN(C(=O)C[C@H]2CC[C@H]3[C@@H](COc4ccc(NC(=O)c5cccs5)cc4C(=O)N3C)O2)CC1 the results were CD40 NFkB inh -8[25 µM].
For Cn1cnc(S(=O)(=O)N2C[C@H](O)COC[C@H]3O[C@@H](CC(=O)NCc4cccc(F)c4)CC[C@@H]32)c1 the results were CD40 NFkB inh -6[25 µM].
`COC(=O)C[C@H]1CC[C@H]2[C@H](COc3ccc(NC(=O)Nc4cccc(C#N)c4)cc3C(=O)N2C)O1` gave CD40 NFkB inh -6[25 µM].
Screening N#C[C@H]1[C@@H](c2ccc(C#Cc3cccc(F)c3)cc2)[C@H](CO)N1C(=O)C1CCCC1 returned CD40 NFkB inh -6.
For CC(C)NC(=O)N1Cc2cc(C(=O)NC3CCC3)nc(-c3cccc(-c4cncnc4)c3)c2[C@@H]1CCO the results were CD40 NFkB inh 10[25 µM].
Screening CCOC(=O)c1nn(-c2ccc(F)cc2)c(=O)cc1OCC(=O)Nc1cccc(C)c1 returned CD40 NFkB inh 12.
`O=C(NC1CCCCC1)[C@H]1N[C@H]2c3ccc(-c4cccc(F)c4)c(=O)n3C[C@H]2[C@@H]1CO` gave CD40 NFkB inh -7[25 µM].
Screening O=C(C[C@H]1CC[C@@H]2[C@H](COC[C@H](O)CN2CC2CCCCC2)O1)NCC1CC1 returned CD40 NFkB inh 2.
For Cc1ccc(C(=O)NCCN(C)C)cc1C the results were CD40 NFkB inh 12.
For CCc1nc2ccc(C(=O)N3CCC(C(N)=O)CC3)cc2nc1CC the results were CD40 NFkB inh 31.
Screening O=C(Nc1cccc(F)c1)N1C[C@@H]2[C@H](c3ccccc31)[C@@H](CO)N2C(=O)Cc1ccccn1 returned CD40 NFkB inh 12[25 µM].
For CCC(=O)N1[C@@H]2Cn3c(ccc(-c4cncnc4)c3=O)[C@H]1[C@@H](C(=O)N1CCc3ccccc3C1)[C@@H]2CO the results were CD40 NFkB inh -10[25 µM].
CN1C(=O)/C(=N\OC(=O)c2cccc3ccccc23)c2ccccc21 was read as CD40 NFkB inh 99*.
`COc1cccc(C#Cc2ccc([C@@H]3[C@H]4CN(C(=O)Cc5cccnc5)CC(=O)N4[C@H]3CO)cc2)c1` gave CD40 NFkB inh 4[25 µM].
O=C(NCC1CC1)[C@H]1[C@H](CO)[C@H]2Cn3c(ccc(-c4cccc(F)c4)c3=O)[C@H]2N1CC1CCOCC1 was read as CD40 NFkB inh 0[25 µM].
`O=C(Nc1ccc2c(c1)OCO2)N[C@@H]1CC[C@@H](CCNC(=O)C2CCCC2)O[C@@H]1CO` gave CD40 NFkB inh -7.
`O=S(=O)(CC(CN1CCCC1)N1CCCC1)c1ccc2ccccc2c1` (centres undefined) gave CD40 NFkB inh 52*.
`CN1C(=O)c2cc(NC(=O)C3CCC3)ccc2OC[C@H]2O[C@@H](CC(=O)NCc3ccccc3F)CC[C@@H]21` gave CD40 NFkB inh 4.
Screening Cc1noc(C)c1S(=O)(=O)N(C)C[C@H]1OCc2ccccc2-c2c(n(C)c3ccccc23)C(=O)N([C@@H](C)CO)C[C@H]1C returned CD40 NFkB inh 65*[25 µM].
Screening C[C@@H]1CCCCO[C@H](CN(C)Cc2ccc(Cl)c(Cl)c2)[C@@H](C)CN([C@H](C)CO)C(=O)c2cc(NS(=O)(=O)c3cccs3)ccc2O1 returned CD40 NFkB inh 31[25 µM].
`CC(C)Sc1nc2ccccc2c(=O)[nH]1` gave CD40 NFkB inh 6.
`COc1ccc(CN(C)C[C@H]2OCCCC[C@H](C)Oc3ccc(NS(=O)(=O)c4ccc(Cl)cc4)cc3C(=O)N([C@H](C)CO)C[C@H]2C)cc1` gave CD40 NFkB inh 63*.
O=C(CCCN1C(=O)c2cccc3cccc(c23)C1=O)OCC(=O)N1CCCCC1 was read as CD40 NFkB inh -3.
Screening Cc1c(C(=O)OCC(=O)NC(=O)NC2CCCCC2)cccc1[N+](=O)[O-] returned CD40 NFkB inh 0.
For COc1ccc2c3c([nH]c2c1)[C@@H](CO)N(Cc1ccc(Cl)cc1)CC31CN(S(C)(=O)=O)C1 the results were CD40 NFkB inh 11[25 µM].
For CC(S(=O)(=O)c1ccccc1)S(=O)(=O)c1ccccc1 the results were CD40 NFkB inh 6.
Screening CN(C)c1ccc(C=C2C=C(c3ccccc3)OC2=O)cc1 returned CD40 NFkB inh -1.
O=C(CCN1C(=O)c2ccccc2S1(=O)=O)Nc1ccc2c(c1)OCCO2 was read as CD40 NFkB inh -19.
